Records with an inconclusive call do not appear. Entries that show only a call come without a potency. A number with no mark means an inactive call. Activity calls are given as the source filed them. The call rests on the fitted dose curve; in most records, active means well fitted inhibition curve with a large enough effect; inconclusive means small, poorly fitted or top-dose-only effect; inactive means no such curve, though single readings can be large or run the other way. *1 amine or outer side, *2 acyl side, *3 side chain or, on linkers, in order; H or OH if unused. Where a SMILES comes first, the peptide text is derived from it. [ ]: non-standard residue; d: D form. The star is where a group is joined. X4 = CC(C)=CCc1cc(C(O)C(N[*:1])C(=O)[*:2])ccc1O; AFC = O=c1cc(C(F)(F)F)c2ccc(N*)cc2o1
system: Zika virus NS2B-NS3 protease (linked construct); assay: Primary screen NINDS Rhodamine qHTS for Zika virus inhibitors (AID 1347160); settings: purified NS2B-NS3 protease, Rhodamine110 substrate fluorescence; series mostly up to 57.1 µM; further: nearly all actives have a fitted effect of over 55% in size
Procedure, shortened: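 In 10 mM Tris-HCl pH 8.0 containing 0.01% Tween 20, linked NS2B-NS3 protease (25 nM final) is exposed to test compounds for 15 min. Cleavage of 1.5 microM Rhodamine110 substrate is tracked by fluorescence over 15 min.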
Potency means the concentration at half of the fitted maximal effect.

Compound | Potency | activity change, negative = inhibition
CC1CC(O)C2(OC1=O)OC1C(O)C3C4CCC5CC(OC6OC(CO)C(O)C(O)C6OC6OC(C)C(O)C(O)C6O)CCC5(C)C4CCC3(C)C1C2C (stereo unspecified) | inactive | –
C=CC1C(OC2OC(CO)C(O)C(O)C2O)OC=C2C(=O)N3C(C(=O)O)Cc4c([nH]c5ccccc45)C3CC21 (stereo unspecified) | inactive | –
C/C=C/c1ccc(O[C@@H]2O[C@H](CO)[C@@H](O)[C@H](O)[C@H]2O)c(OC)c1 | inactive | –
CC1CC[C@]2(C(=O)O)CC[C@]3(C(=O)O)C(=CCC4[C@@]5(C)CC[C@H](OC6OC(C)C(O)C(OC7OC(CO)C(O)C(O)C7O)C6O)C(C)(C)C5CC[C@]43C)C2C1C (stereo partly specified) | inactive | –
CCOC(=O)CCN(C(=O)c1ccc2c(c1)nc(CNc1ccc(C(=N)N)cc1)n2C)c1ccccn1 | inactive | –
Cc1csc(NC(=O)c2ccc(COc3cccc(Cl)c3)o2)n1 | inactive | –
Cc1cc(NC(=O)Nc2ccc(F)c(F)c2)n(-c2ccccc2)n1 | inactive | –
CC(=O)N[C@@H](Cc1c[nH]c2ccccc12)C(=O)N[C@@H](CCC(=O)O)C(=O)N[C@@H](Cc1cnc[nH]1)C(=O)N[C@@H](CC(=O)O)C(=O)Nc1ccc2c(C(F)(F)F)cc(=O)oc2c1 (Ac-WEHD-{AFC}) | inactive | –
CC1OC(OC2C(OC3C(O[C@H]4CC[C@@]5(C)C(CC[C@]6(C)C5C(=O)C=C5C7CC(C)(C)CC(O)[C@]7(C)CC[C@]56C)C4(C)C)OC(C(=O)O)C(O)C3O)OCC(O)C2O)C(O)C(O)C1O (stereo partly specified) | inactive | –
CC1OC(O[C@H]2CC[C@@]3(C)C(CC[C@]4(C)C3CC=C3C5CC(C)(C)CC[C@]5(C(=O)OC5OC(CO)C(OC6OC(COC7OCC(O)C(O)C7O)C(O)C(O)C6O)C(O)C5O)CC[C@]34C)C2(C)C)C(O)C(O)C1OC1OCC(OC2OCC(O)C(O)C2O)C(O)C1O (stereo partly specified) | – | -22.7% [at 10.7 µM]
O=S(=O)(Nc1ccccn1)c1ccc(N=Cc2c(O)[nH]c3ccc4ncsc4c23)cc1 | – | 12% [at 10.7 µM]
C[C@@H]1COCCN1c1cc(C2(S(C)(=O)=O)CC2)nc(-c2cccc3[nH]ccc23)n1 | inactive | –
CC(C)=CCc1cc(C(O)C2NC(=O)CNC(=O)C(Cc3c[nH]c4ccccc34)NC(=O)C3CCCN3C(=O)CNC(=O)C(C(C)C)NC(=O)CNC2=O)ccc1O (stereo unspecified) (cyclo(G[X4]GVGPW); configuration not given here) | inactive | –
CC(=O)O[C@H]1CC[C@H](C)[C@@]2(C)[C@H](OC(C)=O)c3c(C)coc3C(=O)[C@H]12 | inactive | –
CC1=C2C3OC(=O)C(C)C3(O)CCC2(C)CCC1O (stereo unspecified) | inactive | –
C/C1=C\CCC2=C[C@@H](OC2=O)c2c(C)coc2C1 | inactive | –
Nc1ncnc2c([C@@H]3N[C@H](CO)[C@@H](O)[C@H]3O)c[nH]c12 | inactive | –
O=C(O)/C=C/c1cc2c(cc1O[C@@H]1O[C@H](CO)[C@@H](O)[C@H](O)[C@H]1O)OCO2 | inactive | –

Compound | Potency | activity change, negative = inhibition
O=S(=O)(NC1CCC(c2cc(F)ccc2F)(S(=O)(=O)c2ccc(Cl)cc2)CC1)C(F)(F)F (stereo unspecified) | 12.6 µM (active) | –
C=CC1(C)C=C2C(=O)OC(=O)C3=C(CCCC3(C)C)C2(O)CC1 (stereo unspecified) | inactive | –
CC(=O)C=C=C1C(C)(C)CC(O[C@@H]2O[C@H](CO)[C@@H](O)[C@H](O)[C@H]2O)CC1(C)O (stereo partly specified) | inactive | –
Cc1cc(=O)oc2c(C=O)c(O)ccc12 | inactive | –
CC1(c2nc3c(C(N)=O)cccc3[nH]2)CCCN1 (stereo unspecified) | inactive | –
CC(=O)OC1/C(C)=C/C(=O)C(OC(C)=O)C(C)(C)/C=C/C(C)C(=O)C2(OC(C)=O)CC(C)C(OC(=O)c3ccccc3)C12 (stereo unspecified) | inactive | –
CN(C)CC1CCOC1(c1ccccc1)c1ccccc1 (stereo unspecified) | inactive | –
CCC1=CC2CN(C1)Cc1c([nH]c3ccccc13)[C@@](C(=O)OC)(c1cc3c(cc1OC)N(C)[C@H]1[C@@](O)(C(=O)OC)[C@H](OC(C)=O)[C@]4(CC)C=CCN5CC[C@]31[C@@H]54)C2 (stereo partly specified) | inactive | –
Cc1ccc(-c2c(C(=O)CF)n(CCCO)c3ncnc(N)c23)cc1 | inactive | –
CCCCc1ccc(C(=O)Nc2cc(-c3ccc(Cl)cc3)nn2-c2ccc(Cl)cc2)cc1 | inactive | –
Cc1cc(N(C)C)ccc1-c1nc2ccc(-c3nc4ccc(N5CCN(C)CC5)cc4[nH]3)cc2[nH]1 | inactive | –
CC1(C)CCCC2(C)C=C(C(=O)O)C(O)CC12 (stereo unspecified) | inactive | –
CC1(C=O)CC[C@]2(C(=O)O[C@@H]3O[C@H](CO)[C@@H](O)[C@H](O)[C@H]3O)CC[C@]3(C)C(=CCC4[C@@]5(C)C[C@H](O)[C@H](O[C@@H]6OC[C@@H](O)[C@H](O)[C@H]6O)[C@@](C)(CO)C5CC[C@]43C)C2C1 (stereo partly specified) | inactive | –
CCc1c(C)nc2c(-c3cnn(-c4cc(CO)ccn4)c3)c[nH]n2c1=O | inactive | –
O=C1OCc2cc3cccc(O[C@@H]4O[C@H](CO)[C@@H](O)[C@H](O)[C@H]4O)c3c(O)c21 | 11.2 µM (active) | –
C=C1C(=O)O[C@H]2[C@H]1CC/C(C)=C/CC[C@@]1(C)O[C@@H]21 | inactive | –
CCOC(=O)Nc1cc(-c2ccc(C)c(NS(C)(=O)=O)c2)nn2c(C)nnc12 | inactive | –
C/C=C/c1ccc2c(c1)[C@@H](C)[C@H](c1ccc(O)cc1)O2 | inactive | –
